For assay [1], the system named is Aerobactin synthetase IucA (Klebsiella pneumoniae). The assay is described as follows: inhibition of K. pneumoniae IucA enzyme – biochemical, Tocris library, absorbance (AID 1345561).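 Note: 100% = enzyme without compound and 0% = no enzyme.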 The settings on record: purified IucA enzyme assay, absorbance (OD) read-out; stronger effect = lower value;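 tested at 8 µM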.
A short description of assay [2]: viability loss with induced miR-34 in A549 – imaging, A549 dox-inducible miR-34, nuclei and caspase counts, primary screen (AID 1347080;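 active = compounds whose cell count with miR-34 switched on is under 0.7 times the count with it off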). To be noted: A549 miR-34 inducible, Hoechst nuclei count, 48 h.
A short description of assay [3]: blockers of cellular phospholipid synthesis – cell-based, LOPAC library, screen 4, primary screen (AID 1347384). To be noted: animal cells, phospholipid biosynthesis inhibition screen; at 10 µM.
Assay [4] in a line: galactose survival enhancers in mitochondrial complex I cybrids – cell-based, galactose medium, ATP luminescence, primary screen (AID 1645843;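 active = z-score of at least 1.8 in each of two replicates, scored against plate mean and spread of sample wells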;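 note: positive z means more ATP and so rescue of galactose-driven cybrid death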). The settings on record: complex I mutant cybrid cells, 72 h, stronger effect = higher value.
Assay [5] is described as follows: compounds altering circadian rhythm period length – cell-based, LOPAC library, luminescence reporter (AID 2774).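 Note: values are relative to mean of DMSO wells on each plate.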 The settings on record: circadian reporter cells, at 7 µM, actives lie on both sides.
Assay [6] relates to Hepatitis C virus NS3 helicase. In words: blockers of NS3h binding to ssDNA – biochemical, fluorescence polarization, LOPAC1280 library, primary screen (AID 687035; in the data active = inhibition above about 37%). To be noted: Purified HCV NS3 helicase, Cy5-dT15 ssDNA binding fluorescence polarization; stronger effect = higher value; concentration not given here. In general terms: In fluorescence polarisation assays a small probe gives low polarisation when free and higher when bound to something large.

Assay [7] is described as follows: compounds altering Cy5-DNA-NS3h complex signal – biochemical, LOPAC1280, artefact control for HCV NS3 helicase inhibitor project (AID 687037). The settings on record: Cy5-DNA-NS3h complex fluorescence interference counterscreen. For orientation: A counterscreen serves to expose hits that act by an unwanted route or on another target.
Assay [8] can be described thus: MELAS cybrid and Rieske KO viability enhancers – cell-based, MELAS cybrids, Rieske KO mouse fibroblasts, CellTiter-Glo, primary screen (AID 1508586;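 active = mean z-score across replicates of 1.96 or higher in either the MELAS or the Rieske mutant cell line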;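 note: z relative to plate mean and SD of compound and empty wells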). To be noted: low glucose. For orientation: In ATP-based viability assays light output follows the ATP content of the culture.
A short description of assay [9]: compounds altering viability of human ES cells (AID 493140).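 Note: cells exposed to compounds for four days before counting.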 To be noted: human embryonic stem cell survival screen; stronger effect = higher value.
Assay [10] can be described thus: chitosan synthesis blockers in C. neoformans – flow cytometry, Cibacron Brilliant Red staining (AID 1347148).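 Note: compound exposure lasted three days at 37 degrees C.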 To be noted: Cryptococcus neoformans chitosan, stronger effect = lower value; at 10 µM unless noted.
Assay [11] in a line: P. berghei load reduction in hepatocytes – cell-based, HepG2, luciferase luminescence, HepG2 viability, primary screen (AID 624349; in the data active = parasite load remaining mostly below about 12%, no sharp cut-off; inactive = mostly above about 10%;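 note: 100% = mean of DMSO negative control wells on the same plate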). To be noted: P. berghei liver stage in HepG2, luciferase luminescence, concentration not given here; parasite load remaining: stronger effect = lower value; viability: measured here: HepG2 viability without parasites.
Setting [12] is: stronger effect = lower value, cell number ratio, induced over uninduced.
Setting [13] is: measured here: relative caspase fold change +Dox/-Dox.
The mark [14] stands for this setting: measured here: total cells with miR-34 induction, stronger effect = lower value.
Where [15] appears, read: measured here: total cells without miR-34 induction.
[16] abbreviates: MELAS cybrid survival, CellTiter-Glo 48 h, stronger effect = higher value.
Where [17] appears, read: Rieske KO mouse fibroblast survival, CellTiter-Glo 72 h.

Each structure is given as a SMILES string. Several values for one entry are separate records, joined by “and”; a condition that tells them apart may be missing. Identical values can stand only once. The source holds several records for some structures; these can differ, active in one and inactive in another. Activity calls are given as the source filed them. Unless noted, the rule behind the calls is not given here.

A word on the remaining activity: it is the signal under treatment as a percentage of the control signal. For the molecule `COc1ccc(Br)cc1S(=O)(=O)NC(=O)/C=C/c1ccccc1Cc1ccc2ccccc2c1`, the remaining activity in assay [1] was 102% (inactive). Moreover, the fold change in assay [2] (setting [12]) was 1.05 (inactive) and 0.853 (inactive); in assay [2] (setting [13]), 1.89 and 2.15. The cell count was 9590 and 8680 in [2] (setting [14]); 9110 and 10200 in assay [2] (setting [15]). The outcome in assay [3] was inactive. The z-score in assay [4] is 0.395 (inactive) and 0.085 (inactive).
One may read the inhibition as the change of the read-out against control, counted positive when it falls. Regarding `COc1ccccc1N1CCN(CCN2C(=O)CC3(CCCC3)CC2=O)CC1`, in assay [5], the period change is -0.035 h (inactive). Besides, the inhibition in assay [6] was -5% (inactive). Also, in assay [7], the fluorescence ratio (interference) is 1 (inactive). Also, in [1], the remaining activity is 96.2% (inactive). The fold change in assay [2] (setting [12]) is 1.01 (inactive) and 0.904 (inactive) and 0.921 (inactive); in [2] (setting [13]), 1.78 and 0.65 and 0.553. The cell count in [2] (setting [14]) was 10300 and 7050 and 8240; in assay [2] (setting [15]), 10200 and 7800 and 8940. The call in assay [3] was inactive. Besides, the z-score was -0.152 (inactive) in assay [8] (setting [16]); -0.237 in [8] (setting [17]); -0.235 (inactive) and -0.615 (inactive) in assay [4].
Take `CCSC(=N)N`: in assay [5], the period change was 0.115 h (inactive). The inhibition in assay [6] is -2% (inactive). In assay [7], the fluorescence ratio (interference) was 1 (inactive). In assay [1], the remaining activity was 116% (inactive). For the same molecule, the fold change in assay [2] (setting [12]) was 1.03 (inactive) and 0.939 (inactive) and 0.949 (inactive); in assay [2] (setting [13]) it was 0.74 and 0.98 and 1.59. Further, the cell count in assay [2] (setting [14]) is 10300 and 5940 and 9910; in assay [2] (setting [15]), 10000 and 6330 and 10400. In assay [3], the molecule was called inactive. Further, in assay [4], the z-score is 0.125 (inactive) and 0.13 (inactive).
For `CCCCCCCC/C=C\CCCCCCCC(N)=O`, the survival in assay [9] is 102 (inactive). The remaining activity in assay [1] is 107% (inactive). The fold change in assay [2] (setting [12]) was 0.955 (inactive) and 0.909 (inactive) and 1 (inactive); in assay [2] (setting [13]), 1.2 and 0.885 and 0.621. Besides, the cell count is 5390 and 5900 and 8530 in assay [2] (setting [14]); 5650 and 6490 and 8490 in [2] (setting [15]). Also, the fold fluorescence in assay [10] is 4.91 (inactive). Further, in assay [4], the z-score was -0.84 (inactive).
Usually viability stands for a read-out of living cells in per cent, often relative to untreated cells. As for `CN(C(=O)CCCOc1ccc2[nH]c(=O)ccc2c1)C1CCCCC1`, in assay [5], the period change was -0.015 h (inactive). Also, the parasite load remaining in assay [11] is 30.5% (inactive). The molecule also gave a viability in assay [11] of 71.5%. For the same molecule, the inhibition in assay [6] was -1% (inactive). In [7], the fluorescence ratio (interference) is 1 (inactive). Also, the remaining activity in assay [1] is 117% (inactive). Moreover, the fold change is 1.04 (inactive) and 0.982 (inactive) and 0.9 (inactive) in assay [2] (setting [12]); 2.05 and 0.725 and 1.16 in assay [2] (setting [13]). The cell count was 8910 and 7180 and 9490 in assay [2] (setting [14]); 8530 and 7310 and 10500 in [2] (setting [15]). Further, the molecule was classed as inactive in [3]. In addition, the z-score was 0.542 (inactive) in [8] (setting [16]); -0.471 in assay [8] (setting [17]); -0.385 (inactive) and 0.22 (inactive) and -0.02 (inactive) in assay [4].
On to `CNC(=O)c1cc2c(cn1)[nH]c1ccccc12`, for which the period change in [5] was -0.24 h (inactive). Also, in assay [6], the inhibition is 0% (inactive). Also, the fluorescence ratio (interference) in assay [7] was 1 (inactive). Besides, the remaining activity in assay [1] was 99.6% (inactive). Moreover, the fold change in assay [2] (setting [12]) is 0.95 (inactive) and 0.891 (inactive); in assay [2] (setting [13]), 1.84 and 0.981. The cell count was 8950 and 7610 in [2] (setting [14]); 9420 and 8540 in assay [2] (setting [15]). Besides, the call in assay [3] was inactive. The z-score in [4] was 2.76 (active) and 1.85 (inactive).
As to `CCCCCCCCCCCCC/C=C/[C@@H](O)[C@H](CO)NC(C)=O`, in assay [9], the survival is 95 (inactive). Besides, the remaining activity in assay [1] was 114% (inactive). The fold change in assay [2] (setting [12]) was 0.919 (inactive) and 1.02 (inactive) and 0.95 (inactive); in assay [2] (setting [13]), 1.09 and 0.67 and 0.924. Also, the cell count was 5360 and 6170 and 8250 in assay [2] (setting [14]); 5840 and 6040 and 8680 in assay [2] (setting [15]). Besides, the fold fluorescence in assay [10] is 5.52 (inactive). Also, the z-score in [4] is -1.23 (inactive).
With `NS(=O)(=O)C#Cc1ccccc1`, the inhibition in [6] is 0% (inactive). In addition, the fluorescence ratio (interference) in assay [7] is 1 (inactive). Besides, in assay [1], the remaining activity was 110% (inactive). Besides, the fold change is 1.19 (inactive) and 0.967 (inactive) and 1.13 (inactive) in [2] (setting [12]); 1.2 and 0.467 and 1.12 in [2] (setting [13]). Besides, the cell count in assay [2] (setting [14]) was 3660 and 6510 and 3430; in assay [2] (setting [15]), 3080 and 6730 and 3020. In assay [3], the call was inactive. For the same molecule, the z-score in [8] (setting [16]) was -0.62 (inactive); in assay [8] (setting [17]), -0.117; in assay [4] it was -1.27 (inactive) and -0.695 (inactive).

The values are drawn from PubChem BioAssay.
